{
  "source": "PubChem BioAssay (NCATS)",
  "note": "Records with an inconclusive call do not appear. The source made the active and inactive calls. The call rests on the fitted dose curve; in most records, active means well fitted cell-killing curve with a large enough effect; inconclusive means small, poorly fitted or top-dose-only effect; inactive means flat fitted curve, though single readings scatter. Potency means the concentration at half of the fitted maximal effect.",
  "data": [
    {"experiment": "Cell Viability - LYMP2-011 (AID 969); further: nearly all actives have a fitted effect of over 60% in size;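 on viability change, negative = cytotoxic: 0% = DMSO only and full inhibition = 92 µM tetraoctylammonium bromide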", "details": "LYMP2-011 lymphoblastoid cells viability; series mostly up to 92.2 µM; viability change, negative = cytotoxic: at the top concentration", "excerpt": "NIH Chemical Genomics Center [NCGC]\nNIH Molecular Libraries Screening Centers Network [MLSCN]\nNational Institutes of Environmental Health Sciences [NIEHS]\nNational Toxicology Program [NTP]\nWe have developed a 1536-well cell-based assay for quantitative high throughput screening (qHTS) against a number of cell lines to determine in vitro cytotoxicity of small molecules. This particular assay uses a human lymphoblastoid cell line (LYMP2-011) purchased from Coriell Institute for Medical Research.\nNCGC Assay Protocol Summary:\nThe CellTiter-Glo luminescent cell viability assay (Promega) is a homogeneous method to measure the number of viable cells in culture. The end point readout of this assay is based on quantitation of intracellular ATP, an indicator of metabolic activity, using the luciferase reaction. Luciferase catalyzes the oxidation of beetle Luciferin to oxyluciferin and light in the presence of ATP. The luminescent signal is proportional to amount of ATP present.\nUsing the CellTiter-Glo luminescent cell viability assay, the amount of cellular ATP was measured in the lymphoblastoid cell line with complete culture medium following compound treatment for 24 hours. The assay was performed in opaque white Kalypsys 1536-well plates. In the screen, tetraoctylammonium bromide was used as positive control. Library compounds were measured for their ability to cause acute toxicity in the cell line, as reflected by a decrease in intracellular ATP levels, in a concentration-dependent manner. […] AC50 values were determined from concentration-response data modeled with the standard Hill equation.\nqHTS protocol for CellTiter Glo lymphoblastoid cellular assay\n[Step] [Parameter] [Value] [Description]\n1. Reagent; 5 uL; 2500 lymphoblastoid cells/well\n2. Time; 5 hr; 37 C incubation\n4. Controls; 23 nL; Tetraoctylammonium bromide 6.4pM to 92 uM\n5. Time; 24 hr; 37 C incubation\n6. Reagent; 5 uL; CellTiter Glo reagent\n7. Time; 30 min; Room Temperature\n8. Detection; Luminescence; Viewlux plate reader\nKeywords: cell viability, cytotoxicity, lymphoblastoid cell line, luminescence, NTPHTS, NTPHTS_NCGC, NIEHS, DSSTox, MLSMR, MLSCN, NIH Roadmap, qHTS, NCGC", "values": [
      {"smiles": "CC(C)C(C)(C)C(C)(C)C(C)(C)S", "viability change, negative = cytotoxic": "-0.743% (inactive)"},
      {"smiles": "COc1cc(C=O)ccc1O", "viability change, negative = cytotoxic": "-3.47% (inactive)"},
      {"smiles": "C1=CC2C3C=CC(C3)C2C1", "note": "(centres undefined)", "viability change, negative = cytotoxic": "3.85% (inactive)"},
      {"smiles": "Cc1ccc(O)cc1", "viability change, negative = cytotoxic": "0.422% (inactive)"},
      {"smiles": "Oc1ccccc1", "viability change, negative = cytotoxic": "-7.46% (inactive)"},
      {"smiles": "Cc1cc(C(C)(C)C)c(O)c(C(C)(C)C)c1", "viability change, negative = cytotoxic": "1.32% (inactive)"},
      {"smiles": "O=C(c1ccccc1)c1ccccc1", "viability change, negative = cytotoxic": "-4.25% (inactive)"},
      {"smiles": "Nc1cccc2c(N)cccc12", "viability change, negative = cytotoxic": "-10.6% (inactive)"},
      {"smiles": "CC(C)(c1ccc(O)cc1)c1ccc(O)cc1", "Potency": "inactive"},
      {"smiles": "Nc1ccc(O)cc1", "Potency": "39.8 µM (active)"},
      {"smiles": "O=C(NO)c1ccccc1", "viability change, negative = cytotoxic": "-11.8% (inactive)"},
      {"smiles": "CCCCCCCCCCCCCCCC[n+]1ccccc1", "Potency": "20 µM (active)"},
      {"smiles": "Nc1c2ccccc2nc2ccccc12", "Potency": "12.6 µM (active)"},
      {"smiles": "OCc1c[nH]c2ccccc12", "viability change, negative = cytotoxic": "-7.68% (inactive)"},
      {"smiles": "CCCC(=O)c1cc(O)c(O)cc1O", "viability change, negative = cytotoxic": "-9.44% (inactive)"},
      {"smiles": "CCCCC(CC)COC(=O)c1ccccc1C(=O)O", "note": "(centres undefined)", "viability change, negative = cytotoxic": "-1.5% (inactive)"},
      {"smiles": "O=C(Oc1ccccc1)c1ccccc1O", "viability change, negative = cytotoxic": "5.88% (inactive)"},
      {"smiles": "c1ccc2occc2c1", "viability change, negative = cytotoxic": "0.993% (inactive)"},
      {"smiles": "Brc1ccccc1-c1ccccc1", "viability change, negative = cytotoxic": "2.37% (inactive)"}
    ]}
  ]
}
